Compound activity (PubChem BioAssay)
The list is not random: actives were taken first. Their share in the collection is about 18%.
IL-1B inflam inh – blocks inflammasome-driven IL-1 beta release | THP-1 LPS/ATP IL-1B secretion, AlphaLISA, 16 h; active compounds read low | activity change, % at 57.5 µM | 360,000 compounds, 4.7% hits; in the data active = activity change below about -50%; inconclusive = mostly about -30% to -49%; also: % is scaled to controls: 0 for no effect and ±100 for the full control effect
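THP-1 cells pretreated 1 hr with compounds (up to 57.5 uM final), then stimulated with LPS (250 ng/mL final) plus ATP (1.25 mM final); secreted IL-1B measured by AlphaLISA after 16 hr, decreased signal indicating inhibition.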
DT40 TDP1 no CPT – qHTS for Inhibitors of human tyrosyl-DNA phosphodiesterase 1 (TDP1): qHTS in cells in absence of CPT. DT40 Tdp1-/- hTDP1 cells, no CPT, ATP luminescence, 48 h. Potency, µM (series often up to 46.2 µM), inactives show top-dose activity change, negative = growth inhibition, hits mostly inhibitors. 420,000 compounds, 15% hits. AID 686978, 2013; also: potency is read from the fitted curve at half-maximal effect; % is scaled to controls: 0 for no effect and ±100 for the full control effect; nearly all actives have a fitted effect of over 55% in size
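Chicken DT40 Tdp1-/- cells stably complemented with human TDP1 were seeded at 400 cells/well with DMSO in place of 20 nM camptothecin. After compound pinning, cells grew at least 48 hr at 37 °C; viability read by CellTiter-Glo luminescence.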
TDP1 block – blocks human tyrosyl-DNA phosphodiesterase 1. Q9NUW8. recombinant TDP1, AlphaScreen DNA substrate cleavage. Potency, µM (doses to about 130 µM), without a hit: at the top dose activity change, negative = inhibition, most hits filed as inhibitors. 350,000 compounds, 0.28% hits. AID 485290; also: potency is read from the fitted curve at half-maximal effect; % is scaled to controls: 0 for no effect and ±100 for the full control effect; nearly all actives have a fitted effect of over 40% in size
Target sequence (Q9NUW8 whole entry, looked up): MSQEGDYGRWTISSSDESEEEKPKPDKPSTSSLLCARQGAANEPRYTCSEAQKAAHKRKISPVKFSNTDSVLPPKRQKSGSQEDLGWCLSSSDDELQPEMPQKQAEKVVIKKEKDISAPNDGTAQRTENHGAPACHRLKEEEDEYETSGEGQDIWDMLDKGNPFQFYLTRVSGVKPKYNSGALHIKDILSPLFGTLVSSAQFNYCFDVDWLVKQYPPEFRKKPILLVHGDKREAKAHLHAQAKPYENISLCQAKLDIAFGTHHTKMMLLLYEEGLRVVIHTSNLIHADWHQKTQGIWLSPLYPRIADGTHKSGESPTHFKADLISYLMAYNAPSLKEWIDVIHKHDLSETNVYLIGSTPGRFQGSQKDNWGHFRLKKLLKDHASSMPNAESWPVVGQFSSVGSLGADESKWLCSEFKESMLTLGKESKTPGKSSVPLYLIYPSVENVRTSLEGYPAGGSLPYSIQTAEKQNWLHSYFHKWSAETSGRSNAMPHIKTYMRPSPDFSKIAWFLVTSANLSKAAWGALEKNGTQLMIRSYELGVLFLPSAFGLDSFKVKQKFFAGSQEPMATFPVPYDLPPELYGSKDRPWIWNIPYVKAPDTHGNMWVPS
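Tdp1 1 nM final; 15 min RT w/ cpd; substrate 15 nM, 5 min; beads 10 ug/ml, 10 min; AlphaScreen read. Neg ctrl: no enzyme.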
TDP1 cell CPT – DT40-hTDP1 cell growth loss with CPT. chicken DT40 Tdp1-/-;hTDP1 cells + 20 nM CPT, ATP luminescence, 48 h. Potency, µM (highest dose often 46.2 µM), for inactives: top-dose activity change, negative = growth inhibition, most hits filed as inhibitors. 420,000 compounds, 12% hits; also: potency is read from the fitted curve at half-maximal effect; % is scaled to controls: 0 for no effect and ±100 for the full control effect; nearly all actives have a fitted effect of over 55% in size
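Chicken DT40 Tdp1-/- cells stably complemented with human TDP1 were seeded at 400 cells/well in medium containing 20 nM camptothecin, exposed to pin-transferred compounds, and grown at 37 °C for at least 48 hr. Viability was read as ATP luminescence.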
HepG2 viability – HepG2 cytotoxicity, counter-screen for TGF-b inhibitors. HepG2 CAGA-GFP viability, ATP luminescence, 18 h. Potency, µM (doses to about 46.1 µM), inactives show at the top dose activity change, negative = cytotoxicity, most hits filed as cytotoxic. 410,000 compounds, 0.76% hits; also: potency is read from the fitted curve at half-maximal effect
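CellTiter-Glo luminescence gave cytotoxicity after 18 hours at 37 degrees C. The cells were HepG2 CAGA-GFP in 1% FBS DMEM, stimulated with 500 pg/mL TGF-beta after compound addition. %Activity was normalised to no-cell wells (complete cell-killing) and DMSO (no toxicity), and curves were fitted and classified.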
TGFb inhibitor – inhibitors of TGF-b signaling; AID 588855; HepG2 CAGA-GFP TGF-b/SMAD3 reporter, GFP fluorescence, 18 h; TGF-beta stimulated, 500 pg/mL final; Potency, µM (titrated, usually from 46.1 µM), for inactives: at the top dose activity, negative = inhibition, actives largely listed as inhibitors; 410,000 compounds, 1.2% hits; also: potency is read from the fitted curve at half-maximal effect; % is scaled to controls: 0 for no effect and ±100 for the full control effect; nearly all actives have a fitted effect of over 65% in size
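GFP signal (ex488/em500-530) from TGF-beta-stimulated HEPG2 CAGA-GFP cells, 500 pg/mL final, 18 h at 37 degrees C in DMEM plus 1% FBS, normalized to unstimulated and DMSO-stimulated controls.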
The depositor's hits bear a star; ? = inconclusive; · = no result given; [ ] = remark or other dose. Unless noted, calls follow the shape of the dose curve; as a rule, active = well fitted curve in the direction sought with a large enough effect; inconclusive = small, poorly fitted or top-dose-only effect, or another doubt; inactive = no such curve, though single readings can be large; an effect the other way counts as inactive or inconclusive.

SMILES	IL-1B inflam inh	DT40 TDP1 no CPT	TDP1 block	TDP1 cell CPT	HepG2 viability	TGFb inhibitor
COCC1CCN(C(=O)c2cc(COc3ccc4c(c3)CCCC4)on2)C1 (centres undefined)	-62*	-26%	-5%	?	-30%	0%
Cc1cccc(NC(=O)CSc2cn(CC(=O)N3CCC(C)CC3)c3ccccc23)c1C	·	9.2µM*	-5%	23µM*	-11%	-24%
O=C(NC1CCN(Cc2ccccc2)CC1)C1CCN(S(=O)(=O)c2ccc(Cl)cc2)CC1	-24	16µM*	·	?	-15%	-1%
CCOC(=O)c1c(NC(=O)c2cc(C)oc2C)sc(C(=O)Nc2ccc(Cl)cc2)c1C	6	5.6µM*	1%	8.9µM*	-5%	4%
Cc1nc2ccccc2c(=O)n1/N=C/c1ccccc1F	-1	4%	·	-4%	6%	0%
O=c1c2cnn(-c3ccccc3)c2nc(-c2cccs2)n1-c1ccc(Br)cc1	39	0.58µM*	-6%	?	6%	?
COC(=O)c1ccc(C(NC(=O)OCc2ccccc2)/C(F)=C/[C@@H](C)C(=O)NCc2ccc(OC)c(OC)c2)cc1 (some centres undefined)	-9	?	3%	23µM*	-34%	-18%
CCc1cc2c(=O)n(CC)c(SC(C)C(=O)Nc3c(C)n(C)n(-c4ccccc4)c3=O)nc2s1 (centres undefined)	-24	?	0%	?	-9%	?
O=c1[nH]cnc2nc(-c3ccccc3)c(-c3ccccc3)nc12	41	2.9µM*	5%	1.5µM*	3%	-14%
CC(C)(C)c1ccc(NC(=O)CON=C(N)c2ccccc2)cc1	8	29µM*	-3%[0.505 µM]	?	-32%	-3%
O=C(COC(=O)/C=C/c1ccccc1)NNC(=O)c1ccc([N+](=O)[O-])cc1	-2	-2%	·	1%	-5%	0%
CCOC(=O)c1cc(-c2ccc(C)cc2)n(CC(=O)NCc2ccco2)c1C	21	-8%	0%	-16%	-2%	-5%
CCCCC(CC)CNC(=O)CCCc1nnc2n(CCC)c(=O)c3sccc3n12 (centres undefined)	·	23µM*	0%	21µM*	-22%	?
COc1cccc(N/C(N)=N/c2nc(C(F)(F)F)cc(=O)[nH]2)c1	19	?	4%	10µM*	5%	2%
Cc1csc(NC(=O)CSc2nnc(Cn3c(=O)sc4ccccc43)n2-c2ccccc2)n1	?	-100%	7%	7.3µM*	-1%	2%
Cc1ccc2c(c1)C(=O)C(=O)N2CC1COc2ccccc2O1 (centres undefined)	-93*	2.3µM*	·	2.3µM*	-50%	?
O=CC(=O)c1ccc(F)cc1	·	?	·	?	-1%	-1%
CC(C)c1nnc(NC(=O)c2nc(S(=O)(=O)Cc3ccc(F)cc3)ncc2Cl)s1	-105*	4.1µM*	5%	4.6µM*	-71%	?
COc1ccc(-c2noc(C3CCCN(C(=O)Nc4ccccc4)C3)n2)cc1 (centres undefined)	-2	?	3%	26µM*	-16%	-23%
CCCCC(=O)N(C)c1c(CC)nc2c(OCC(=O)C(C)(C)C)cccn12	14	-23%	·	0%	-8%	-12%
Cc1ccc(NC(=O)C2CC(=O)N(C(C)c3ccccc3)C2)cc1 (centres undefined)	11	-22%	1%	-4%	12%	-2%
CCCCn1nc(NC(=O)CCC)c2cc3cc(OC)ccc3nc21	32	?	·	-24%	-1%	6%
CN(Cc1cn(-c2ccccc2)nc1-c1ccc2c(c1)OCO2)Cc1nccn1C	?	23µM*	6%	26µM*	-5%	2%
